Hits are enriched below; roughly 12% of the tested compounds scored in any of these assays.
Sfp PPTase inh = blocks B. subtilis Sfp PPTase activity; AID 1490; Potency, µM, inactives show largest response in the series, negative = inhibition, hits mostly inhibitors; 310,000 compounds, 3.5% hits; Biochemical Sfp PPTase activity, qHTS;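 further: the enzyme is Sfp with the accession as filed and its product quenches rhodamine fluorescence; 0% = enzyme reaction without inhibitor and -100% = no enzyme wells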
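Reaction rates are the 30-min fluorescence difference (ex 525, em 598 nm) in wells containing 15 nM Sfp, 5 uM rhodamine-CoA and 12.5 uM BHQ-2-YbbR at pH 7.6 with 10 mM MgCl2.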
G9a inh = G9a (human) methyltransferase inhibition; Q96KQ7; G9a H3K9 monomethylation, AlphaScreen, 2 h; Potency, µM (highest dose often 102 µM), for inactives: at the highest dose activity, negative = inhibition, hits mostly inhibitors; 350,000 compounds, 8.8% hits; AID 504332; further: on the % scale 0 is the no-effect control and ±100 the full control effect; nearly all actives have a fitted effect of over 75% in size
Target sequence (Q96KQ7 913-1193 limits assumed): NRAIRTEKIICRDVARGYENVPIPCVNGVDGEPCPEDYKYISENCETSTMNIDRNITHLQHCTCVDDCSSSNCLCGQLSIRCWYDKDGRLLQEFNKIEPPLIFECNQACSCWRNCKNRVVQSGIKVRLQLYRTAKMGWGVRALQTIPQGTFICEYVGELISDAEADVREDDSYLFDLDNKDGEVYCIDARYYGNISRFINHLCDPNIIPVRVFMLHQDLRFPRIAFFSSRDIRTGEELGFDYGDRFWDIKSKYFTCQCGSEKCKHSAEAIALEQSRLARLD
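Chemiluminescent proximity detection of H3K9 monomethylation, read after 10 min bead incubation in the dark. Reaction: 20 nM G9a, 500 nM biotin-H3K9 peptide, 20 uM SAM cofactor, 2 h, room temperature, following 15 min enzyme-compound preincubation.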
HP1b binding inh = blocks HP1-beta chromodomain binding to methylated histone tails | AlphaScreen HP1-beta / biotin-H3K9me3 peptide binding | Potency, µM (series often up to 114 µM), inactives show at the highest dose activity change, negative = inhibition, most hits filed as inhibitors | 390,000 compounds, 0.56% hits | AID 540317; further: nearly all actives have a fitted effect of over 70% in size
Target sequence (P83916 whole entry, looked up): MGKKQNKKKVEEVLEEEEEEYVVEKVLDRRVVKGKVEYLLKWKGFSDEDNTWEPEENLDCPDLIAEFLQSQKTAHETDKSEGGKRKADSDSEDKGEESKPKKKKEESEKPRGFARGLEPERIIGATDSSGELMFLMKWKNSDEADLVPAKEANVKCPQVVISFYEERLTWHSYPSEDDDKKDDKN
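HP1-beta protein (50 nM final) preincubated 30 min at room temperature with biotinylated H3(1-18)K9me3 peptide (50 nM) in PBS pH 7.4, 0.01% Tween-20, then compound added for 30 min. AlphaScreen streptavidin donor/nickel chelate acceptor beads (10 ug/mL final), 30 min dark, luminescence read.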
JMJD2A Tudor = JMJD2A Tudor domain (human) inhibition; O75164; Potency, µM (doses to about 114 µM), without a hit: at the top dose activity change, negative = inhibition, actives largely listed as inhibitors; AlphaScreen JMJD2A-Tudor / H3K4me3 peptide binding; 390,000 compounds, 4.4% hits; AID 504339; further: on the % scale 0 is the no-effect control and ±100 the full control effect; nearly all actives have a fitted effect of over 50% in size
BAZ2B inh = BAZ2B (human) inhibition; Q9UIF8; Potency, µM (doses to about 114 µM), inactives show at the top dose activity change, negative = inhibition, most hits filed as inhibitors; 360,000 compounds, 4.4% hits; AlphaScreen BAZ2B-H3K14Ac peptide displacement; AID 504333; further: on the % scale 0 is the no-effect control and ±100 the full control effect; nearly all actives have a fitted effect of over 60% in size
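Compounds, titrated to a top concentration of 110 uM, were incubated 30 min at room temperature with preformed BAZ2B/acetyl-K14 H3 peptide complex (50 nM each). Proximity signal was measured by AlphaScreen after 20 min with beads.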
PLK1 PBD block = PLK1 (human) polo-box domain binding inhibition | Plk1 PBD binding of FITC phosphopeptide, fluorescence polarization | Potency, µM, without a hit: max response, negative = inhibition, actives largely listed as inhibitors | 360,000 compounds, 2.8% hits; further: series mostly up to about 57 µM; on the % scale 0 is the no-effect control and ±100 the full control effect; nearly all actives have a fitted effect of over 65% in size
* marks the source's active call; other numbers are inactive results; ? = inconclusive; · = no result given; [ ] = another dose, or the depositor's remark. The call rests on the fitted dose curve; in most records, active means well fitted curve in the direction sought with a large enough effect; inconclusive means small, poorly fitted or top-dose-only effect, or another doubt; inactive means no such curve, though single readings can be large; an effect the other way counts as inactive or inconclusive. Potency means the concentration at half of the fitted maximal effect.

SMILES	Sfp PPTase inh	G9a inh	HP1b binding inh	JMJD2A Tudor	BAZ2B inh	PLK1 PBD block
CN(C)c1ccc(NC(=O)CN2CCN(c3ccc(F)cc3)CC2)cc1	23.8%	?	5.1%	-18.4%	-27.3%	-11.8%
Cc1ncc(CO)c(/C=N/NC(=O)c2cc(Br)ccc2O)c1O	-9.5%	-40.0%	39.3%	79.4µM*	11.2µM*	-10.1%
COc1ccc(-c2nc(CSCC(=O)NCCCN3CCCC3=O)c(C)o2)cc1OC	27.1%	-11.9%	6.0%	-18.3%	0.1%	21.2µM*
CCOC(=O)N1CCN(c2cc(=O)n(-c3ccccc3C)c(=O)[nH]2)CC1	-3.8%	-38.2%	20.3%	-4.1%	·	-7.8%
Cc1cc(C)c2cc(C#N)c(N3CCCC3)nc2c1	44.7µM*	-37.2%[12.7 µM]	83.6%	38.9%[11.4 µM]	65.7%	-24.9%
C#CCOCCOCCOCCNc1nc(N2CCN(C(=O)[C@H](Cc3cc4ccccc4[nH]3)n3cc([C@@H](N)C(C)CC)nn3)CC2)nc(N2CCN(C(=O)[C@H](CCCCN)n3cc([C@@H](N)CO)nn3)CC2)n1 (stereo partly specified)	1.2%	14.0%[12.7 µM]	·	·	25.1µM*	·
Cc1cc(NC(=O)CCCN2C(=O)/C(=C\c3cccs3)SC2=S)no1	-0.1%	-7.9%	3.5%	-10.8%	-3.8%	-3.1%
CNc1oc(-c2ccccc2)nc1S(=O)(=O)c1ccc(C)cc1	1.5%	?	32.5%	-17.2%	-20.4%	-7.5%
OCc1ccccc1CN1CCCCCC1	·	·	7.5%	-16.7%	·	-7.3%
O=C(O)CCCCCN1C(=O)/C(=C/c2cn(-c3ccccc3)nc2-c2cccs2)SC1=S	·	·	?	31.6µM*	·	26.7µM*
COc1cccc(/C=C/C(=O)OCC(=O)Nc2ccc(Cl)c(S(=O)(=O)N(C)C)c2)c1	?	9.0%	34.5%	-4.8%	-24.7%	5.3%
CCCCN1CCc2nc(N3CCN(c4ncccn4)CC3)ncc2C1	·	17.8µM*	20.5%	79.4µM*	56.2µM*	·
Cn1cccc1CC(=O)N/N=C/c1cccc([N+](=O)[O-])c1	-5.3%	?	-22.3%	?	?	-11.7%
COC(=O)C1C(=O)C2=C(CC1C)NC(=O)CC2c1ccccc1 (stereo unspecified)	-21.7%	19.4%[12.7 µM]	42.4%	-4.1%	10.6%	2.2%
Cc1ccc(C(=O)NCc2nc3ccccc3[nH]2)o1	8.5%	61.1%	31.7%	-17.2%	-3.0%	-10.9%
CS(=O)(=O)N(CC(=O)N1CCN(c2ccccc2)CC1)C1CCCCC1	17.5%	14.4%[59 µM]	-15.2%	50.1µM*	7.8%	26.7µM*
COc1ccc(NC(=O)Cn2c(=O)n(Cc3ccco3)c(=O)c3cc(OC)c(OC)cc32)cc1	·	18.4%[59 µM]	32.0%	-3.1%	3.8%	·
Cc1ccc(N2CC(C(=O)Nc3nnc(SCc4cccnc4)s3)CC2=O)cc1 (stereo unspecified)	-1.5%	15.8µM*	47.2%	-2.9%	-2.7%	-12.9%
COc1cc(/C=C/C(=O)OCc2csc(CC(=O)Nc3ccc(C)cc3)n2)ccc1OCC#N	·	10µM*	27.2%	-20.9%	8.0%	-5.4%
O=C(Nc1ccc(N2CCOCC2)nc1N1CCOCC1)c1cccc(C(F)(F)F)c1	-9.1%	·	-1.2%	-0.4%	-7.6%	4.8%
CN(C)c1ccc(CNC(=O)c2ccc(Cn3c(SCc4ccccc4)nc4cccnc43)cc2)cc1	·	10µM*	-6.9%	?	?	·
CC1=C(C)/C(=N\OC(=O)/C=C/c2ccccc2)C=CC1=O	9.0%	1.5%	?	17.8µM*	-5.6%	2.99µM*
C/C(CC1CC(C)(C)OC1=O)=N\NC(N)=S (stereo unspecified)	35.5µM*	31.6µM*	6.9%	7.08µM*	?	-15.1%
CCc1ccc2[nH]c(=O)c(C3C(C#N)=C(N)Oc4c3ccc3cccnc43)cc2c1 (stereo unspecified)	-26.0%	-4.0%[59 µM]	12.5%	?	?	-27.8%
O=C(CN1C(=O)NC2(CCCCCCC2)C1=O)Nc1ccc(Cl)cc1	·	23.8%[12.7 µM]	25.2%	-20.5%	-16.6%	8.6%
SMILES	Sfp PPTase inh	G9a inh	HP1b binding inh	JMJD2A Tudor	BAZ2B inh	PLK1 PBD block
CC[C@H](C)[C@H](NC(=O)[C@H](CCC(=O)O)NC(=O)CNC(=O)[C@@H](NC(=O)[C@@H]1CCCN1C(=O)[C@@H](NC(=O)[C@@H]1CCCN1C(=O)[C@@H]1CCCN1C(=O)[C@H](CC(N)=O)NC(=O)[C@H](CC(N)=O)NC(=O)[C@@H](NC(=O)[C@H](CCSC)NC(=O)[C@H](Cc1c[nH]c2ccccc12)NC(=O)CNC(=O)[C@@H](NC(=O)[C@H](CCC(N)=O)NC(=O)[C@@H](N)CCC(=O)O)[C@@H](C)CC)[C@@H](C)O)[C@@H](C)CC)C(C)C)C(=O)O	5.5%	·	·	·	·	·
Cc1onc(-c2ccccc2)c1C(=O)N(Cc1ccco1)Cc1cccs1	39.8µM*	?	19.5%	-27.0%	-15.9%	-14.1%
CCc1ccc(NC(=O)N(CCCN2CCOCC2)Cc2cccs2)cc1	11.7%	7.7%	39.9%	-25.5%	11.0%	-8.4%
COc1ccc(/C(C)=N/NS(=O)(=O)c2ccccc2)c(OC)c1	17.5%	?	69.6%	-6.9%	-11.0%	3.0%
O=C(NCCOc1ccccc1F)c1cccc(S(=O)(=O)N2CCN(c3ccccc3)CC2)c1	·	39.8µM*	13.1%	-25.5%	-15.4%	-3.2%
CC(C)[C@@H](OCc1ccccc1)[C@H](C)/C=N\OC[C@@H](O)[C@@H]1O[C@@H]2OC(C)(C)O[C@@H]2[C@H]1O	-2.2%	·	·	·	·	·
Cc1nc2[nH]onc2c2nccc(=O)c12	-0.2%	14.1µM*	28.9%	-6.2%	-1.2%	-9.8%
CC1=NN2C(=N)/C(=C\c3cc(C)n(-c4cccc(C)c4)c3C)C(=O)N=C2S1	-17.5%	-8.5%	27.0%	-12.6%	-2.4%	?
CSc1nc(-c2cccs2)c(C#N)c(=O)[nH]1	-0.5%	44.7µM*	-0.4%	-5.9%	-19.8%	-15.1%
Nc1nc(SCc2ccccc2[N+](=O)[O-])c2ncn(Cc3ccccc3)c2n1	·	·	-17.5%	?	·	-12.5%
COC(=O)CN1C(=O)CSc2ccc(S(=O)(=O)Nc3ccc(F)c(Cl)c3)cc21	·	?	38.6%	-7.6%	-0.9%	·
COCCN(C(=O)COC(=O)c1oc2ccc(OC)cc2c1C)c1c(N)n(Cc2ccccc2)c(=O)[nH]c1=O	18.2%	-1.2%[0.501 µM]	-3.1%	-24.3%	-35.6%	-4.9%
O=C1C2CC=CCC2C(=O)N1Cc1ccccc1Cl (stereo unspecified)	8.4%	8.9%[59 µM]	20.7%	1.4%	-6.0%	-6.0%
O=C(NCC1CC1)c1ccc2nc(-c3ccoc3)c(-c3ccoc3)nc2c1	·	·	10.2%[57 µM]	-27.7%[57.1 µM]	·	·
Cc1c([N+](=O)[O-])c(C(=O)Sc2ccc(Br)cc2)nn1C	-1.7%	25.1µM*	23.4%	-5.7%	17.7%	?
O=C1/C(=C\c2ccco2)CCC/C1=C\c1ccco1	11.2µM*	?	44.7µM*	44.7µM*	44.7µM*	5.0%
CCC(=O)n1nc(-c2cccnc2)nc1NCc1cccs1	12.3%	?	11.9%	-9.8%	3.9%	-10.7%
Cc1ccc(CNC(=O)CSc2nc(N3CCCCC3)nc(N3CCCCC3)n2)cc1	-6.2%	7.6%[59 µM]	-11.7%	0.0%[11.4 µM]	9.2%	26.7µM*
COC(=O)c1sc(=S)sc1C(=O)OC	-26.4%	28.2µM*	?	?	-37.9%	-22.2%
c1ccc2c(c1)CCN2CCN1CCc2ccccc21	-4.7%	3.55µM*	8.5%	-29.0%	?	-11.2%
CCOc1ccc(-c2nc(S(=O)(=O)c3ccccc3)c(NCc3cccnc3)o2)cc1	-7.1%	44.7µM*	5.4%	?	?	0.4%
COC(=O)Cn1c(SCc2ccccc2)nc2ccccc21	13.2%	33.1%	18.9%	13.0%[11.4 µM]	8.6%	26.7µM*
CCc1ccc(NC(=S)Nc2cc(C(=O)O)ccc2N2CC3CC(C2)c2cccc(=O)n2C3)cc1 (stereo unspecified)	56.2µM*	?	1.3%	-16.7%	·	-21.2%
